# Data taken from PubChem BioAssay AID1159580 (chemical genetic matrix, 2015).
# Among all 5,500 compounds or so, about 2,000 (36%) were called active. About 18% were inconclusive and are not listed. The list shows a part of the results. Values without a mark were called inactive. No stated cut-off is given here; in the data, active means normalized growth mostly below about 0.91 (no sharp cut-off); inconclusive means no clear call, values can overlap the other calls; inactive means mostly above about 0.92.
# Experiment: chemical genetic growth profiling, strain panel (AID 1159580);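 further: tested at 20 µM; growth read once vehicle control cultures reached saturation at 30 °C; 1 = growth at the plate median or of vehicle wells; lower values mean less growth of the strain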
# Conditions: growth OD
# [1] = S. cerevisiae deletion strains, locus YAL040C, strain CLN3, active compounds read low
# [2] = S. cerevisiae deletion strains, locus YCL061C, strain MRC1 (second series), active compounds read low
# [3] = S. cerevisiae deletion strains, locus YDR363W, strain ESC2, active compounds read low
# [4] = S. cerevisiae deletion strains, locus YER002W, strain NOP16, active compounds read low
# [5] = S. cerevisiae deletion strains, locus YNL153C, strain GIM3, active compounds read low
# [6] = S. cerevisiae deletion strains, locus YNL175C, strain NOP13, active compounds read low
# [7] = S. cerevisiae deletion strains, locus YNL197C, strain WHI3, active compounds read low
# [8] = S. cerevisiae deletion strains, locus YNL224C, strain SQS1, active compounds read low
# [9] = S. cerevisiae deletion strains, locus YOR083W, strain WHI5 (second series), active compounds read low
# [10] = S. cerevisiae deletion strains, locus YGR078C, strain PAC10, active compounds read low
# [11] = S. cerevisiae deletion strains, locus YJR075W, strain HOC1, active compounds read low
# [12] = S. cerevisiae deletion strains, locus YMR263W, strain SAP30, active compounds read low
smiles,measurement,setting,value
Nc1ncnc2c1ncn2[C@@H]1O[C@H](CO)[C@H](O)C1O (stereo partly specified),normalized growth,[1],0.999
same,normalized growth,[2],0.998
same,normalized growth,[3],1.01
same,normalized growth,[4],1.01
same,normalized growth,[5],1.04
same,normalized growth,[6],1.02
same,normalized growth,[7],1.02
same,normalized growth,[8],1.02
same,normalized growth,[9],1.07
Nc1ncnc2c1ncn2[C@@H]1O[C@H](COP(=O)(O)CP(=O)(O)OP(=O)(O)O)[C@H](O)C1O (stereo partly specified),normalized growth,[1],1.08
same,normalized growth,[2],0.999
same,normalized growth,[3],1
same,normalized growth,[4],0.983
same,normalized growth,[10],1.02
same,normalized growth,[11],1.02
same,normalized growth,[12],1
same,normalized growth,[6],1
same,normalized growth,[7],1
same,normalized growth,[8],0.999
same,normalized growth,[9],1
Nc1nc2c(ncn2C2C[C@H](O)[C@@H](CO)O2)c(=O)[nH]1 (stereo partly specified),normalized growth,"S. cerevisiae deletion strains, locus YAL013W, strain DEP1, active compounds read low",0.995
same,normalized growth,"S. cerevisiae deletion strains, locus YBR021W, strain FUR4, active compounds read low",1
same,normalized growth,"S. cerevisiae deletion strains, locus YBR229C, strain ROT2, active compounds read low",0.997
same,normalized growth,"S. cerevisiae deletion strains, locus YCL029C, strain bik1, active compounds read low",0.573 (active)
same,normalized growth,"S. cerevisiae deletion strains, locus YDL035C, strain GPR1, active compounds read low",1.02
same,normalized growth,"S. cerevisiae deletion strains, locus YDL074C, strain BRE1, active compounds read low",1.02
same,normalized growth,"S. cerevisiae deletion strains, locus YDL101C, strain DUN1, active compounds read low",1
same,normalized growth,"S. cerevisiae deletion strains, locus YDL134C, strain PPH21, active compounds read low",1.01
same,normalized growth,"S. cerevisiae deletion strains, locus YDL185W, strain tfp1, active compounds read low",0.999
same,normalized growth,"S. cerevisiae deletion strains, locus YDL192W, strain arf1, active compounds read low",0.179 (active)
same,normalized growth,"S. cerevisiae deletion strains, locus YDR101C, strain arx1, active compounds read low",0.447 (active)
same,normalized growth,"S. cerevisiae deletion strains, locus YDR150W, strain NUM1, active compounds read low",1.02
same,normalized growth,"S. cerevisiae deletion strains, locus YDR162C, strain NBP2, active compounds read low",1
same,normalized growth,"S. cerevisiae deletion strains, locus YDR318W, strain mcm21, active compounds read low",0.322 (active)
same,normalized growth,"S. cerevisiae deletion strains, locus YDR388W, active compounds read low",0.162 (active)
same,normalized growth,"S. cerevisiae deletion strains, locus YDR502C, strain sam2, active compounds read low",0.359 (active)
same,normalized growth,"S. cerevisiae deletion strains, locus YEL061C, strain CIN8, active compounds read low",0.979
same,normalized growth,"S. cerevisiae deletion strains, locus YER110C, active compounds read low",0.627 (active)
same,normalized growth,"S. cerevisiae deletion strains, locus YER155C, strain BEM2, active compounds read low",0.994
same,normalized growth,"S. cerevisiae deletion strains, locus YER167W, strain BCK2, active compounds read low",1.01
same,normalized growth,"S. cerevisiae deletion strains, locus YGL078C, strain dbp3, active compounds read low",1
same,normalized growth,"S. cerevisiae deletion strains, locus YGL086W, strain mad1, active compounds read low",0.357 (active)
same,normalized growth,"S. cerevisiae deletion strains, locus YGL248W, strain PDE1, active compounds read low",0.996
same,normalized growth,[10],1
same,normalized growth,"S. cerevisiae deletion strains, locus YGR135W, strain pre9, active compounds read low",0.328 (active)
same,normalized growth,"S. cerevisiae deletion strains, locus YGR229C, strain SMI1, active compounds read low",1.01
same,normalized growth,"S. cerevisiae deletion strains, locus YGR252W, strain gcn5, active compounds read low",0.352 (active)
same,normalized growth,"S. cerevisiae deletion strains, locus YHR030C, strain SLT2, active compounds read low",1.01
same,normalized growth,"S. cerevisiae deletion strains, locus YHR079C, strain IRE1 (second series), active compounds read low",0.446 (active)
same,normalized growth,"S. cerevisiae deletion strains, locus YHR094C, strain hxt1, active compounds read low",0.456 (active)
same,normalized growth,"S. cerevisiae deletion strains, locus YHR129C, strain ARP1, active compounds read low",1
same,normalized growth,"S. cerevisiae deletion strains, locus YHR200W, strain rpn10, active compounds read low",0.357 (active)
same,normalized growth,"S. cerevisiae deletion strains, locus YIL066C, strain RNR3, active compounds read low",1.03
same,normalized growth,"S. cerevisiae deletion strains, locus YIL073C, strain SPO22, active compounds read low",1.1
same,normalized growth,"S. cerevisiae deletion strains, locus YIL125W, strain kgd1, active compounds read low",1.01
same,normalized growth,"S. cerevisiae deletion strains, locus YIR030C, strain dcg1, active compounds read low",0.46 (active)
same,normalized growth,"S. cerevisiae deletion strains, locus YJL095W, strain BCK1, active compounds read low",1
same,normalized growth,"S. cerevisiae deletion strains, locus YJL134W, strain LCB3, active compounds read low",1
same,normalized growth,"S. cerevisiae deletion strains, locus YJL168C, strain set2, active compounds read low",0.527 (active)
same,normalized growth,"S. cerevisiae deletion strains, locus YJL187C, strain SWE1 (second series), active compounds read low",1.01
same,normalized growth,"S. cerevisiae deletion strains, locus YJR043C, strain POL32, active compounds read low",1
same,normalized growth,[11],0.992
same,normalized growth,"S. cerevisiae deletion strains, locus YKL009W, strain mrt4, active compounds read low",1.02
same,normalized growth,"S. cerevisiae deletion strains, locus YKL068W, active compounds read low",1.01
same,normalized growth,"S. cerevisiae deletion strains, locus YKL085W, strain MDH1 (second series), active compounds read low",1.01
same,normalized growth,"S. cerevisiae deletion strains, locus YKL085W, strain MDH1, active compounds read low",1.01
same,normalized growth,"S. cerevisiae deletion strains, locus YKL190W, strain CNB1, active compounds read low",1
same,normalized growth,"S. cerevisiae deletion strains, locus YKR001C, strain vps1, active compounds read low",0.189 (active)
same,normalized growth,"S. cerevisiae deletion strains, locus YLR039C, strain RIC1, active compounds read low",1.02
same,normalized growth,"S. cerevisiae deletion strains, locus YLR058C, strain SHM2, active compounds read low",1
same,normalized growth,"S. cerevisiae deletion strains, locus YLR102C, strain apc9, active compounds read low",0.543 (active)
same,normalized growth,"S. cerevisiae deletion strains, locus YLR262C, strain YPT6, active compounds read low",1.08
same,normalized growth,"S. cerevisiae deletion strains, locus YLR268W, strain sec22, active compounds read low",0.406 (active)
same,normalized growth,"S. cerevisiae deletion strains, locus YLR330W, strain CHS5, active compounds read low",0.995
same,normalized growth,"S. cerevisiae deletion strains, locus YLR342W, strain FKS1 (second series), active compounds read low",1.04
same,normalized growth,"S. cerevisiae deletion strains, locus YLR371W, strain rom2, active compounds read low",0.391 (active)
same,normalized growth,"S. cerevisiae deletion strains, locus YLR418C, strain cdc73, active compounds read low",0.261 (active)
same,normalized growth,"S. cerevisiae deletion strains, locus YML016C, strain PPZ1, active compounds read low",1.01
same,normalized growth,"S. cerevisiae deletion strains, locus YML032C, strain rad52, active compounds read low",0.408 (active)
same,normalized growth,"S. cerevisiae deletion strains, locus YML124C, strain tub3, active compounds read low",0.554 (active)
same,normalized growth,"S. cerevisiae deletion strains, locus YMR078C, strain ctf18, active compounds read low",0.852 (active)
same,normalized growth,"S. cerevisiae deletion strains, locus YMR223W, strain ubp8, active compounds read low",0.315 (active)
same,normalized growth,[12],1.01
same,normalized growth,"S. cerevisiae deletion strains, locus YMR307W, strain GAS1, active compounds read low",1.01
same,normalized growth,"S. cerevisiae deletion strains, locus YNL067W, strain RPL9B, active compounds read low",1.01
same,normalized growth,"S. cerevisiae deletion strains, locus YNL128W, strain TEP1, active compounds read low",1
same,normalized growth,[5],1.01
same,normalized growth,"S. cerevisiae deletion strains, locus YNL233W, strain BNI4, active compounds read low",1
same,normalized growth,"S. cerevisiae deletion strains, locus YNL250W, strain rad50, active compounds read low",1.02
same,normalized growth,"S. cerevisiae deletion strains, locus YNL271C, strain bni1, active compounds read low",1.02
same,normalized growth,"S. cerevisiae deletion strains, locus YNL298W, strain CLA4, active compounds read low",1.03
same,normalized growth,"S. cerevisiae deletion strains, locus YNL307C, strain MCK1, active compounds read low",0.222 (active)
same,normalized growth,"S. cerevisiae deletion strains, locus YNL322C, strain KRE1, active compounds read low",1
same,normalized growth,"S. cerevisiae deletion strains, locus YNR052C, strain pop2, active compounds read low",0.137 (active)
same,normalized growth,"S. cerevisiae deletion strains, locus YOL006C, strain TOP1, active compounds read low",1.04
same,normalized growth,"S. cerevisiae deletion strains, locus YOL012C, strain htz1",2.5 [resistant] (active)
same,normalized growth,"S. cerevisiae deletion strains, locus YOL147C, strain pex11, active compounds read low",0.451 (active)
same,normalized growth,"S. cerevisiae deletion strains, locus YOR061W, strain CKA2, active compounds read low",0.998
same,normalized growth,"S. cerevisiae deletion strains, locus YOR069W, strain VPS5, active compounds read low",1
same,normalized growth,"S. cerevisiae deletion strains, locus YOR136W, strain idh2, active compounds read low",0.531 (active)
same,normalized growth,"S. cerevisiae deletion strains, locus YOR144C, strain elg1, active compounds read low",0.619 (active)
same,normalized growth,"S. cerevisiae deletion strains, locus YOR184W, strain ser1, active compounds read low",1.02
same,normalized growth,"S. cerevisiae deletion strains, locus YOR316C, strain cot1, active compounds read low",0.416 (active)
same,normalized growth,"S. cerevisiae deletion strains, locus YPL055C, strain LGE1, active compounds read low",0.976
same,normalized growth,"S. cerevisiae deletion strains, locus YPL241C, strain CIN2, active compounds read low",0.98
same,normalized growth,"S. cerevisiae deletion strains, locus YPR119W, strain clb2, active compounds read low",0.645 (active)
same,normalized growth,"S. cerevisiae deletion strains, locus YPR141C, strain kar3, active compounds read low",1.02
same,normalized growth,"S. cerevisiae deletion strains, locus YPR163C, strain tif3, active compounds read low",0.37 (active)
same,normalized growth,"S. cerevisiae deletion strains, locus YPR167C, strain met16, active compounds read low",0.33 (active)
same,normalized growth,"S. cerevisiae deletion strains, strain wtn01, active compounds read low",0.229 (active)
same,normalized growth,"S. cerevisiae strains, strain wild type, active compounds read low",0.984
